# Measured values published in PubChem BioAssay AID624417 (National Center for Advancing Translational Sciences (NCATS), 2012).
# Among all 410,000 compounds or so, about 6,400 (1.6%) were called active. Inconclusive results (about 20%) are left out. Many of the other results were omitted from the sample, so actives are more common in it than they were. A number with no mark means an inactive call. The call rests on the fitted dose curve; in most records, active means well fitted inhibition curve with a large enough effect; inconclusive means small, poorly fitted or top-dose-only effect; inactive means no such curve, though single readings can be large or run the other way.
# Target: Glucagon-like peptide 1 receptor (Homo sapiens) (UniProt P43220)
# Experiment: qHTS of GLP-1 Receptor Inverse Agonists (Inhibition Mode); further: nearly all actives have a fitted effect of over 55% in size
# Conditions: HEK293 GLP-1R CRE-luciferase, luminescence, 24 h, GLP-1R form is constitutively active; series mostly up to 38.3 µM; activity change, negative = inhibition: at the top concentration
# Procedure, shortened: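 HEK293 cells stably co-expressing constitutively active GLP-1R and a cAMP-responsive luciferase reporter were seeded in DMEM with 10% Nu serum, given compounds after 12 h, and incubated 24 h at 37 deg C. Luminescence was then read.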
# On the % scale 0 is the no-effect control and ±100 the full control effect; potency means the concentration at half of the fitted maximal effect.
# Glucagon-like peptide 1 receptor (Homo sapiens), sequence (P43220 whole entry, looked up): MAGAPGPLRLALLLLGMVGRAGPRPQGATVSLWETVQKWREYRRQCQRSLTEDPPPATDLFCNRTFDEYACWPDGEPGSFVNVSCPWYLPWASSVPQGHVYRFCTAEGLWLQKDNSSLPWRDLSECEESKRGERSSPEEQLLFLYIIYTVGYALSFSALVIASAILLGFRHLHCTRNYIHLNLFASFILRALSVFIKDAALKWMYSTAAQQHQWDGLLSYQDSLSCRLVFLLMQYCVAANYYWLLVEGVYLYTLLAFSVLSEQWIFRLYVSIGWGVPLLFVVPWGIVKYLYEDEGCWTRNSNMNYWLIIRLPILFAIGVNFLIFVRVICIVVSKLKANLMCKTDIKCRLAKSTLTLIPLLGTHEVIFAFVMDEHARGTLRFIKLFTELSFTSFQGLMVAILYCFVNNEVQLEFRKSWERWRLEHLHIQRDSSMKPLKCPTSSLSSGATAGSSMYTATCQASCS
SMILES,"activity change, negative = inhibition [%]",Potency
CC(C)(C)OC(=O)N[C@H](C(=O)OC(C)(C)C)c1ccc(Br)cc1,,10 µM (active)
C=CCOC(=O)C1=C(C)NC(C)=C(C(=O)OCC=C)C1c1cccs1,,10 µM (active)
O=C(CSc1ccc(Cl)cc1)NC1CC1,2.92,
CO[C@@H]1CN(C)C(=O)c2cc(NC(=O)C3CC3)ccc2OC[C@H](C)N(C(=O)CN2CCOCC2)C[C@@H]1C,19.3,
CC(OC(=O)c1cccc(S(=O)(=O)N2CCOCC2)c1)C(=O)NCC1CCCCC1 (stereo unspecified),-10.6,
CC1CCC2(CC1)N=C(c1ccccc1)C(=O)N2CC(=O)Nc1ccc(F)c(Cl)c1 (stereo unspecified),,10 µM (active)
O=C(CSc1nc(Nc2ccccc2)nc(N2CCOCC2)n1)Nc1cc(Cl)ccc1O,,5.62 µM (active)
CN(C)C(CNC(=O)c1cccc(S(=O)(=O)N2CCc3ccccc3C2)c1)c1ccccc1 (stereo unspecified),-24.4,
CCCN(CC(=O)Nc1ccccc1C)C(=O)c1cc(=O)[nH]c2ccccc12,0.788,
O=C(CC[C@H]1O[C@@H](n2ccc(=O)[nH]c2=O)[C@H](O)[C@@H]1O)N[C@H](Cc1ccccc1)C(=O)NCc1ccco1,12.8,
O=C1C[C@@H]2c3c(cccc3CN1Cc1ccccc1)C[C@@H](O)[C@H]2O,26.3,
CC1CN(Cc2ccccc2)C(=S)NC1=O (stereo unspecified),0.404,
CCOc1ccc(/C=N/NC(N)=S)cc1,-13.1,
COc1ccc(-c2ccc(CN3C(C(C)C)C(=O)N(Cc4cn(CC5CCCCC5)nn4)CCS3(=O)=O)cc2)cn1 (stereo unspecified),-6.11,
O=C(Nc1ccc2c(c1)OCCO2)C1c2ccccc2OCC(=O)N1Cc1ccccn1 (stereo unspecified),21.4,
Cc1cccc(C)c1-n1nnnc1C(CCc1ccccc1)N1CCN(C/C=C/c2ccccc2)CC1 (stereo unspecified),18.7,
COCCNc1ncnc2c1ncn2[C@H]1CN(Cc2ccc(OC)cc2)C[C@@H](CO)O1,17.4,
CCc1cccc(NC(=O)CSc2nccn2C)c1,0.0761,
Cc1cccc(C)c1-n1c(C)cc(/C=C2\C(=O)NN(c3ccccc3)C2=O)c1C,-33.4,
Cc1ccc(S(=O)(=O)N(CC(=O)N2CCc3ccccc3C2)c2cccc(Cl)c2)cc1,,8.91 µM (active)
CCCc1ccc(-c2csc(NC(=O)Cc3cccs3)n2)cc1,-59.4,
COc1ccc(C(=O)Nc2onc3c2CCCC3)cc1,,11.2 µM (active)
Cc1cccc(C(=O)NC(=S)N(C)C2CCCCC2)c1,-23.1,
CC(C)C1Cc2[nH][nH]c(=O)c2C(c2ccc(Cl)cc2)O1 (stereo unspecified),-18.5,
O=C(Nc1cc(C(F)(F)F)ccc1Cl)c1nc2ccccc2nc1N1CCCCC1,0.167,
CC(=O)C[C@@H]1OC[C@H](C)N1S(=O)(=O)c1ccc(C)cc1,0.373,
